# ChEMBL document CHEMBL1157539, “Thousands of chemical starting points for antimalarial lead identification” (Nature, 2010)
# Tests used:
# Type in all cases: functional
# Plasmodium falciparum [1] = test: GSK_TCMDC: Inhibition of Plasmodium falciparum 3D7 in whole red blood cells, using parasite LDH activity as an index of growth. Test compounds present at 2uM
# Plasmodium falciparum [2] = test: GSK_TCMDC: Inhibition of Plasmodium falciparum Dd2 in whole red blood cells, using parasite LDH activity as an index of growth. Test compounds present at 2uM
# HepG2 = test: GSK_TCMDC: Percent inhibition of human HepG2 cell line. Test compounds present at 10uM.
SMILES,Inhibition (Plasmodium falciparum [1]) [%],Inhibition (Plasmodium falciparum [2]) [%],Inhibition (HepG2) [%]
COc1ccc2nc(C)cc(NCc3cccc4ccccc34)c2c1.Cl,100,72,28
CC(=O)Nc1nc(N)c2c(ccc3c2ccn3CC(C)C)n1,94,78,66
CN1CCCN(Cc2cccc(-c3ccc(NC(=O)c4cccc(C#N)c4)cc3)c2)CC1.O=C(O)C(F)(F)F,100,96,27
COc1cc2nc(NCCn3ccnc3C)nc(NCCc3ccccc3)c2cc1OC,99,0,21
CN1CCc2cc(NC(=O)c3cc4ccccc4s3)cc(-c3ccccc3)c2CC1.Cl,91,11,20
O=C(O)C(F)(F)F.c1cncc(CCNCc2cccc(-c3csc(-c4nc5ccccc5[nH]4)c3)c2)c1,100,98,26
Br.Cc1cc(C)c(CON2C(=N)N=C(N)NC2(C)C)cc1C,92,93,65
Oc1ccc(-c2ccccc2)cc1CN1CCCCCC1,95,85,6
CN1CCN(Cc2ccc(-c3ccc4c(Nc5ccc(Oc6ccccc6)cc5)ccnc4c3)o2)CC1,99,99,23
CNCc1ccc2nc(-c3coc(Cc4cc(Cl)ccc4OCC(C)C)n3)[nH]c2c1.Cl,100,95,34
CN(C)CCN(C)Cc1cccc(-c2ccc3c(Nc4ccc(F)cc4Cl)ccnc3c2)c1,100,100,53
CCCCOc1cc2c(cc1OCC)C(C=Cc1ccc(Cl)cc1Cl)=NCC2.Cl,97,95,0
O=C(NCc1ccco1)c1ccc(CN2CCN(C(c3ccccc3)c3ccccc3)CC2)cc1,96,92,6
CC(=O)Nc1ccc(CN(Cc2ccc(OC(C)(C)C)cc2)Cc2ccc3c(c2)OCCO3)cc1,91,75,7
Cc1ccccc1C1CCN(C2CCC(NC(=O)c3cc4cc(C(C)C)ccc4[nH]3)CC2)CC1 (stereo unspecified),99,100,100
O=C(O)C(F)(F)F.c1ccc(CN2CCC(NCc3ccccc3-c3ccc(CNCc4ccc5c(c4)OCO5)cc3)CC2)cc1,100,49,26

SMILES,Inhibition (Plasmodium falciparum [1]) [%],Inhibition (Plasmodium falciparum [2]) [%],Inhibition (HepG2) [%]
COc1ccc(CNCc2ccccc2)cc1-c1cccc(S(=O)(=O)NCCN2CCCC2)c1.O=C(O)C(F)(F)F,98,36,37
CCc1sc(-c2cc(Cl)ccc2OC)nc1C(=O)NCCN1CCCCC1.O=C(O)C(F)(F)F,100,28,3
CS(=O)(=O)c1ccc(-c2cncc(Nc3cccc([N+](=O)[O-])c3)c2)cc1,97,70,6
Cc1cccc(-c2nc3cc(NC(=O)c4ccc([N+](=O)[O-])o4)ccc3o2)c1,94,73,8
Cc1ccc(S(=O)(=O)N(CCCNCc2cccc(O)c2)c2ccccc2)cc1,95,94,6
CCOc1ccc(Cc2c(C)nc3nc(N)nc(N)c3c2C)cc1.Cl,91,7,63
Cc1ccc(NC(=O)Nc2ccc(I)c(OCCN(C)C)c2)cc1Cl,98,22,11
C=Cc1cc(NC(=O)N2CCc3cc(OC)c(C(F)(F)F)cc32)cc(-c2cccnc2)c1,92,20,7
CC(C)C(C(=O)n1ncc2c3c(N)nc(N)nc3ccc21)C(C)C,98,8,67
O=C(Nc1ccc(OC2CCN(Cc3ccccc3)CC2)c(Cl)c1)c1ccsc1.O=C(O)C(F)(F)F,87,92,3
CN(C)CCOc1cc(NC(=O)c2ccc(-c3ccc(Cl)cc3Cl)cc2)ccc1-c1ccccc1,98,26,45
CC(C)(C)c1ccc(CN2CCC(NC(=O)c3ccc(-c4cccc(C(F)(F)F)c4)s3)CC2)cc1.O=C(O)C(F)(F)F,100,96,97
O=C(Nc1ccc2c(c1)CCN2C1CCN(Cc2ccc(F)cc2Cl)C1)c1ccco1 (stereo unspecified),97,96,4
O=C(NOCc1ccccc1)c1cc(Cl)ccc1O,83,0,2
O=C(O)C(F)(F)F.O=C1CCCN1CCCNCc1ccc(-c2cccc(-c3nc4cc(F)ccc4[nH]3)c2)cc1,100,8,12
CC1(C)Cc2c([nH]c3ccccc23)C(CCCCCCCCC2=NC(C)(C)Cc3c2[nH]c2ccccc32)=N1.Cl,99,88,100
